According to PubChem BioAssay:
Calls of active or inactive are those of the source.

How the values were obtained:
Albumin (Bos taurus) = Albumin (Bos taurus) (UniProt P02769); experiment: bovine serum albumin binders on microarray, profiling panel, artefact control for SMM control protein annotation, biochemical, small-molecule microarray, Alexa647 label, 635/667 nm fluorescence (AID 1118); conditions: BSA-A647 binding, fluorescence 635 nm, higher = more signal;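 note: score merges 667 nm emission intensity and signal-to-noise per printed compound spot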
Sequence of Albumin (Bos taurus) (P02769 whole entry, looked up): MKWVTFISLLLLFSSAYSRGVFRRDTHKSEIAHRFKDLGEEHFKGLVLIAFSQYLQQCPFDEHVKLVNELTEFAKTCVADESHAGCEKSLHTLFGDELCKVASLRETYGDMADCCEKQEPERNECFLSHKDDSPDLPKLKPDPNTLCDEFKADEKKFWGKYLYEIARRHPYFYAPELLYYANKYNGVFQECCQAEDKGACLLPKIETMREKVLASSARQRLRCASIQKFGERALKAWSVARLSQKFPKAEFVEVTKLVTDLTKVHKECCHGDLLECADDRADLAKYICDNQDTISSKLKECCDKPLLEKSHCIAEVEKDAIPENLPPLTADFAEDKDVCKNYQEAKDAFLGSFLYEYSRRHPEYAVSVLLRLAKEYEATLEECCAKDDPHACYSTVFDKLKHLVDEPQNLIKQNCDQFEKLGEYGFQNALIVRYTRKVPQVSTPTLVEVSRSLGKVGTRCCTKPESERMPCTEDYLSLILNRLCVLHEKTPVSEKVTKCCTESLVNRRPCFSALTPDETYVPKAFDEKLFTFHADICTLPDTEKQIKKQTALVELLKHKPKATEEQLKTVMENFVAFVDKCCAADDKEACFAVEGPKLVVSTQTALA

[1] = small-molecule microarray binders of probe aXIP, primary screen, biochemical, NeuroSMM set, 635/667 nm fluorescence (AID 1119); conditions: higher = more signal, called active from +8 up or from −8 down;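 note: probe is the protein aXip251-270 applied at 1 µg/mL to compound-printed slides; binding of probe to printed compounds measured as 667 nm fluorescence plus signal to noise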
[2] = small-molecule binders of probe aNOTCH3, primary screen, biochemical, small-molecule microarray, 635/667 nm fluorescence (AID 1120); conditions: higher = more signal;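 note: probe is a biotin-tagged antibody raised against NOTCH3 rather than NOTCH3 protein; score merges spot fluorescence near 667 nm with spot signal to noise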
[3] = small-molecule binders of probe aNOTCH2, primary screen, biochemical, small-molecule microarray, 635/667 nm fluorescence (AID 1121); conditions: higher = more signal;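 note: score merges feature fluorescence read at 667 nm with its signal to noise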
[4] = molecular target: Carbonic anhydrase 2 (Homo sapiens) (UniProt P00918); experiment: CAII small-molecule binders, profiling panel, biochemical, small-molecule microarray, Alexa647-labelled CAII (AID 1122); conditions: CAII-A647 binding fluorescence, higher = more signal
[5] = COS7 lysate on small-molecule microarray, probe aHis, 635 nm (AID 1123); conditions: COS7 cell lysate, fluorescence, higher = more signal;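 note: z-score combines 667nm fluorescence intensity with signal-to-noise per printed compound spot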
[6] = compound binding in COS7 lysate, probe aLAP1, primary screen, cell lysate, small-molecule microarray (AID 1124); conditions: probe aLAP1, fluorescence, higher = more signal;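 note: lysate comes from COS7 cells expressing LAP1 and is applied at 0.3 µg/mL; score merges spot fluorescence near 667 nm with signal-to-noise over triplicate slides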
Sam68 (KHDRBS1) = experiment: Sam68 small-molecule binders, primary screen, biochemical, small-molecule microarray, 635 nm fluorescence (AID 1125); conditions: small-molecule microarray binding, higher = more signal;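 note: score merges 667 nm channel intensity with signal to noise over triplicate slides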
[7] = test system: Chordin-like protein 2 (CHRDL2); experiment: CHRDL2 small-molecule binders, primary screen, biochemical, small-molecule microarray, 635 nm fluorescence (AID 1126); conditions: small-molecule microarray binding, fluorescence 635 nm; higher = more signal;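 note: printed compound slides probed with Chrdl2 protein at 4 µg/mL for 1 h at 4 C; score merges 667 nm emission intensity with signal to noise over three replicate slides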
[8] = molecular target: Concanavalin-A (Canavalia ensiformis) (UniProt P02866); experiment: ConA small-molecule binders, primary screen, artefact control for SMM control protein annotation, biochemical, small-molecule microarray, Alexa647 label, 635 nm (AID 1127); conditions: ConA-A647 binding fluorescence, higher = more signal;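 note: z combines 667 nm emission intensity with signal-to-noise across three replicate slides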
Sequence of Concanavalin-A (Canavalia ensiformis) (P02866 whole entry, looked up): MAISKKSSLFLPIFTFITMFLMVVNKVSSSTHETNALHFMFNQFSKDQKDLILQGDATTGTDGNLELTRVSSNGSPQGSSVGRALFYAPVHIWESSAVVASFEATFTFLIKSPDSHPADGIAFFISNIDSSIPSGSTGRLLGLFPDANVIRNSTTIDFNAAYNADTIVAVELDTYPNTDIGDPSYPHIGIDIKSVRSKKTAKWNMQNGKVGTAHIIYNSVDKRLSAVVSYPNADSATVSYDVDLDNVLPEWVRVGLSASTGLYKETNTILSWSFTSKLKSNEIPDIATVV

[9] = anti-His antibody binders, primary screen, artefact control for SMM control protein annotation, biochemical, small-molecule microarray, 635 nm fluorescence (AID 1128); conditions: anti-His Alexa647 antibody binding, higher = more signal;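 note: score merges feature fluorescence with signal-to-noise for each printed compound spot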
[10] = test system: Human papillomavirus type 1a E7 protein (residues 1-88); experiment: HPV1a E7 small-molecule binders, primary screen, biochemical, small-molecule microarray, residues 1-88, 635 nm (AID 1129); conditions: small-molecule microarray binding, fluorescence 635 nm; higher = more signal
[11] = molecular target: Focal adhesion kinase 1 (Homo sapiens) (UniProt Q05397); experiment: small-molecule microarray binders of FAK, primary screen, biochemical, 635/667 nm fluorescence, BSA, DTT (AID 1130); conditions: PTK2 binding, 635 nm fluorescence, higher = more signal;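 note: composite of spot emission at 667 nm and signal to noise over triplicate slides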
Sequence of Focal adhesion kinase 1 (Homo sapiens) (Q05397 whole entry, looked up): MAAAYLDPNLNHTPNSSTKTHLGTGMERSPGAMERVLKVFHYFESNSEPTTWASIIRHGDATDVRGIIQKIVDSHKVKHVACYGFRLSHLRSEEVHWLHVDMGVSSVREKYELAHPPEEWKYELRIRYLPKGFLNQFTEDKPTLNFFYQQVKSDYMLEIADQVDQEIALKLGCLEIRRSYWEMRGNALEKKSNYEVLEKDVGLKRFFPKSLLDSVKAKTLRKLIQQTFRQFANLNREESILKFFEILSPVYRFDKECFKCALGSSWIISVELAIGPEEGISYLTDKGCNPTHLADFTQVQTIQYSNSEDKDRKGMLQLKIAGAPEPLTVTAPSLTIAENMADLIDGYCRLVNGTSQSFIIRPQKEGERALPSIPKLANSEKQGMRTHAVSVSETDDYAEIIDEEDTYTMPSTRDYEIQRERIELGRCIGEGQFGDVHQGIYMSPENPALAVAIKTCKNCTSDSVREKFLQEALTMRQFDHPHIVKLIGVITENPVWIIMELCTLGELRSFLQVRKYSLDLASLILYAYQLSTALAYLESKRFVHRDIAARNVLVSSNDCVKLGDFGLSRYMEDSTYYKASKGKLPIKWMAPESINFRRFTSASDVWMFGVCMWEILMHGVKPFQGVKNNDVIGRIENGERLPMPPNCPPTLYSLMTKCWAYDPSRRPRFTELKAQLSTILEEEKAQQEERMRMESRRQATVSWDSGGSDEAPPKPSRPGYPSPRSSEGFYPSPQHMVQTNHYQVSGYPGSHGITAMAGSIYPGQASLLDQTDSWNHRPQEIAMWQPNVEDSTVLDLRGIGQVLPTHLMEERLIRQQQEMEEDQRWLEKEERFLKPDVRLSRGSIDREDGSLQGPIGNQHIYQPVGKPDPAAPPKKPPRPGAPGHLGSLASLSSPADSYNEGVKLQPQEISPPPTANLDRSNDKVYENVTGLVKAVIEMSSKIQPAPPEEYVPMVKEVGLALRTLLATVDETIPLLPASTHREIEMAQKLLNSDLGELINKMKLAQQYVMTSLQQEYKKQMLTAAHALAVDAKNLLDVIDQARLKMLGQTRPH

[12] = test system: Fibrinogen (Alexa647-labelled); experiment: fibrinogen binders on compound microarrays, profiling panel, artefact control for SMM control-protein annotation, biochemical, small-molecule microarray, 635/667 nm fluorescence (AID 1131); conditions: fibrinogen-A647 binding fluorescence, higher = more signal;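 note: z-score merges 667 nm fluorescence with per-spot signal-to-noise over triplicate slides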
[13] = molecular target: Follistatin (Homo sapiens) (UniProt P19883); experiment: follistatin binders on small-molecule microarrays, primary screen, biochemical, small-molecule microarray, 635/667 nm fluorescence (AID 1132); conditions: FST binding, 635 nm fluorescence, higher = more signal
Sequence of Follistatin (Homo sapiens) (P19883 whole entry, looked up): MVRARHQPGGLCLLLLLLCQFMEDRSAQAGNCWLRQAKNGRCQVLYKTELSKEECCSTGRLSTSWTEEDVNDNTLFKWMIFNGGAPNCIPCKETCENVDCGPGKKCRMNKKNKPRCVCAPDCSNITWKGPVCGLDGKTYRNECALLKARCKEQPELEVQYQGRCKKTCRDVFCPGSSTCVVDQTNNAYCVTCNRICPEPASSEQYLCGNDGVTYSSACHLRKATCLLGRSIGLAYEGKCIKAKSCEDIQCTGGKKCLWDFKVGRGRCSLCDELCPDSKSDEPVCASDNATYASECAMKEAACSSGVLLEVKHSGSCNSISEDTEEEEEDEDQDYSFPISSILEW

[14] = molecular target: Fibroblast growth factor 2 (Homo sapiens) (UniProt P09038); experiment: FGF2 binders on small-molecule microarrays, primary screen, biochemical, small-molecule microarray, 635/667 nm fluorescence (AID 1133); conditions: small-molecule microarray binding, FGF2, fluorescence 635/667; higher = more signal
Sequence of Fibroblast growth factor 2 (Homo sapiens) (P09038 whole entry, looked up): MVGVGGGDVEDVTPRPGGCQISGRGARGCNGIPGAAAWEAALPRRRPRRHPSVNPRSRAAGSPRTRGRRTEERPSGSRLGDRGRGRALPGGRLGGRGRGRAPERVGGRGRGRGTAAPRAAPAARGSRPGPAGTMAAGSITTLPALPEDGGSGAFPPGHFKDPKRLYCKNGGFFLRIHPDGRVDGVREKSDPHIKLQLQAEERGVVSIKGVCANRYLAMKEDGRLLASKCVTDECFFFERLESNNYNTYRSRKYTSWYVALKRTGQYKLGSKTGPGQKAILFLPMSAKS

[15] = mitochondrial membrane potential change in A549 cells, profiling panel, cell-based, JC-1 fluorescence, basal, 24 h, 100 nL (AID 1138); conditions: higher = more signal;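 note: A549 lung adenocarcinoma cells under basal conditions with no added stimulus; test concentration not given here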
Lefty1 = Lefty1 binders on small-molecule microarrays, primary screen, biochemical, small-molecule microarray, 635/667 nm fluorescence (AID 1139); conditions: small-molecule microarray binding, fluorescence 635/667; higher = more signal
[16] = test system: wheat germ agglutinin (Triticum aestivum), Alexa647-labelled; experiment: wheat germ agglutinin binders on compound microarrays, profiling panel, artefact control for SMM control-protein annotation, biochemical, small-molecule microarray, 635/667 nm fluorescence (AID 1140); conditions: WGA-A647 binding, 635 nm fluorescence, higher = more signal;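 note: score merges 667 nm feature emission with signal to noise over triplicate slides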
[17] = molecular target: Luciferin 4-monooxygenase (Photinus pyralis) (UniProt P08659); experiment: firefly luciferase enzyme inhibitors, primary screen, biochemical, luminescence, purified enzyme, 2006 set (AID 1141); conditions: SteadyGlo luminescence, 30 min, higher = more signal, called active from +8 up or from −8 down;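 note: cell-free assay with purified firefly luciferase at 100 ng per well in PBS; test concentration not given here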
Sequence of Luciferin 4-monooxygenase (Photinus pyralis) (P08659 whole entry, looked up): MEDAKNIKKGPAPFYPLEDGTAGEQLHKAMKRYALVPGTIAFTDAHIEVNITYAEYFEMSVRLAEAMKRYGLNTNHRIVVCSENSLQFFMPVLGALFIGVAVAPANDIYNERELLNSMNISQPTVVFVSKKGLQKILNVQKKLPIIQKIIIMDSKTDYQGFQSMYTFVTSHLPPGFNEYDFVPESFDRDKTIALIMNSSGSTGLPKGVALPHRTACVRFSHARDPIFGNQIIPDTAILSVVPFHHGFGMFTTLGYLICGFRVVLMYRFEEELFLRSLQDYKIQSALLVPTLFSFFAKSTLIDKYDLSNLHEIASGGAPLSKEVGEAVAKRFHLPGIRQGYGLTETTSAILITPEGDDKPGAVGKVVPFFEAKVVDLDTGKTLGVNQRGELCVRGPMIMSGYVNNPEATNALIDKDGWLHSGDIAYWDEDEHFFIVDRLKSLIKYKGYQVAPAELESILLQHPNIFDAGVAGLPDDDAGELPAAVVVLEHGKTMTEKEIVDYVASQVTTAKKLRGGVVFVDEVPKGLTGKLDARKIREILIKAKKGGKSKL

| SMILES | composite z-score (Albumin (Bos taurus)) | composite Z-score [1] | composite z-score [2] | composite z-score [3] | composite z-score [4] | composite z-score [5] | composite z-score [6] | composite z-score (Sam68 (KHDRBS1)) | composite z-score [7] | composite z-score [8] | composite z-score [9] | composite z-score [10] | composite z-score [11] | composite z-score [12] | composite z-score [13] | composite z-score [14] | z-score [15] | composite z-score (Lefty1) | composite z-score [16] | z-score [17] |
| --- | --- | --- | --- | --- | --- | --- | --- | --- | --- | --- | --- | --- | --- | --- | --- | --- | --- | --- | --- | --- |
| C=CCC(OC(C)=O)[C@@H]1[C@@H](N(Cc2cccc3ccccc23)C(=O)c2ccc(C)cc2)c2cc(OCCCO)ccc2N1C(=O)Cc1ccc(OC)cc1 (stereo not given in full) | 0.15 | -0.858 (inactive) | 0.114 | -0.127 | 0.112 | 0.223 | -0.0098 | 0.175 | 0.352 | 0.0517 | 0.0508 | -0.0914 | 0.183 | 0.342 | 0.695 | -0.148 | 1.3 | 0.203 | 0.275 | 0.0544 (inactive) |
| Cc1ccccc1C(O)C1C=CC2C(=O)N(C)C(=O)C2N1N1CCCCC1 (stereo not given) | 0.992 | -0.118 (inactive) | 0.36 | 0.21 | 0.793 | 2.92 | 0.996 | 1.32 | 0.642 | 1.09 | 1.87 | 1.18 | 0.665 | 0.908 | 0.767 | 0.0201 | 0.0822 | 0.0198 | 0.596 | 0.497 (inactive) |
| C=CCOC(=O)[C@@H]1[C@H]2C(=O)O[C@H](c3ccccc3)[C@H](c3ccccc3)N2[C@H](c2ccc(OCCOC(=O)[C@@H]3C[C@@H]4C(=O)NCC(=O)N4[C@@H]3c3cccc(OCCO)c3)cc2)[C@@]12C(=O)Nc1ccc(I)cc12 | -0.991 | -0.0135 (inactive) | -0.0835 | -0.0242 | 0.501 | 1.59 | 0.875 | 1.3 | 0.926 | 0.964 | 1.26 | 1.17 | 0.259 | 0.615 | 1.32 | 1.31 | -1.21 | 0.914 | 0.449 | -0.408 (inactive) |
| COCC(=C=CC[C@@H](O)c1ccc(CO)o1)CCO | -0.606 | 0.111 (inactive) | -0.215 | -0.118 | 0.349 | -0.185 | 1.51 | 0.101 | 0.689 | 0.188 | -0.145 | 0.114 | -0.29 | -0.23 | 1.24 | 0.958 | -0.0212 | 1.24 | 0.43 | -0.877 (inactive) |
| CC(c1ccccc1)C(O)C1C=CC2C(=O)NC(=O)C2N1Nc1ccccn1 (stereo not given) | 0.183 | 0.239 (inactive) | 0.0876 | 0.0012 | 0.531 | 0.954 | 0.398 | 1.1 | 0.407 | 0.901 | 1.28 | 0.997 | -0.0073 | 0.675 | 1.12 | 0.458 | 0.845 | 0.335 | 0.528 | -1.64 (inactive) |
